# Test results: PubChem BioAssay (EPA / NIEHS)
# Records with an inconclusive call do not appear. Active and inactive are the calls of the source. The calls were made as follows: active = hit-call score of the fitted dose curve at least 0.9, where 1 is the maximum; inconclusive = response in the unintended direction; inactive = score below 0.9.
# Legend:
# [1] = molecular target: human Beta-secretase (BACE), BACE1 (gene 23621) (UniProt P56817); assay: NVS_ENZ_hBACE: NovaScreen (NVS) Enzymatic Assay for human Beta-secretase (BACE) (AID 2283140);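 also: hits are inhibitors that reduce fluorescent substrate signal versus DMSO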
# How it was run: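 Fluorescence intensity read-out of protease activity defines this endpoint; signal loss relative to DMSO baseline marks inhibition. Recombinant enzyme from SF9 cells, cell-free format, 1 h exposure. Single-concentration duplicate screen (25 uM) precedes concentration-series follow-up.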
# [2] = molecular target: human Esterase Plasma (ES), BCHE (gene 590) (UniProt P06276); assay: NVS_ENZ_hES: NovaScreen (NVS) Enzymatic Assay for human Esterase Plasma (ES) (AID 2283157)
# How it was run: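 Human plasma-derived enzyme, cell-free, colorimetric readout at 0.25 h. Primary screen 25 uM in duplicate; hits (e.g. ≥30% inhibition) rerun singleton up to 50 uM. DMSO = negative control/baseline.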
# [3] = molecular target: human AKT serine/threonine Kinase 2 (AKT2), AKT2 (gene 208) (UniProt P31751); assay: NVS_ENZ_hAKT2: NovaScreen (NVS) Enzymatic Assay for human AKT serine/threonine Kinase 2 (AKT2) (AID 2283141)
# How it was run: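 Cell-free fluorescence/electrophoretic mobility shift readout of recombinant human AKT2 activity, 1 h after chemical dosing. Duplicate primary screen at 25 uM, then singleton concentration-response up to 50 uM; loss of signal versus DMSO baseline.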
# [4] = molecular target: human Casein Kinase 1-delta (CK1D), CSNK1D (gene 1453) (UniProt P48730); assay: NVS_ENZ_hCK1D: NovaScreen (NVS) Enzymatic Assay for human Casein Kinase 1-delta (CK1D) (AID 2283148)
# How it was run: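 Recombinant human CK1-delta, cell-free; fluorescent substrate with electrophoretic mobility-shift separation of product, read 1 h after dosing. Single 25 uM duplicate screen, then concentration-response up to 50 uM; loss of signal vs DMSO.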
# [5] = molecular target: human Colony Stimulating Factor 1 Receptor (CSF1R), CSF1R (gene 1436) (UniProt P07333); assay: NVS_ENZ_hCSF1R: NovaScreen (NVS) Enzymatic Assay for human Colony Stimulating Factor 1 Receptor (CSF1R) (AID 2283150)
# How it was run: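 Compounds screened in duplicate at 25 uM, then concentration-response (top 50 uM) for those passing threshold such as 30% inhibition; recombinant CSF1R activity measured 1 h post-dosing via fluorescent substrate/product mobility-shift separation, loss of signal versus DMSO.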
# [6] = molecular target: human Caspase 4 (CASP4), CASP4 (gene 837) (UniProt P49662); assay: NVS_ENZ_hCASP4: NovaScreen (NVS) Enzymatic Assay for human Caspase 4 (CASP4) (AID 2283143)
# How it was run: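 Compounds were first tested in duplicate at 25 uM, and hits were titrated singly to a 50 uM maximum. Recombinant protease from E. coli was read by fluorescence 2 h post-dose, and activity loss was fitted against the DMSO baseline.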
# CDK2 (gene 1017) = CDK2 (gene 1017) (UniProt P24941); assay: NVS_ENZ_hCDK2: NovaScreen (NVS) Enzymatic Assay for human Cyclin-Cependent Kinase 2 (CDK2) (AID 2283144)
# Description: NVS_ENZ_hCDK2 is a biochemical, single-readout assay that uses extracted gene-proteins in a cell-free assay. Measurements were taken 1 hour after chemical dosing in a 384-well plate.NVS_ENZ_hCDK2 is one of one assay component(s) measured or calculated from the NVS_ENZ_hCDK2 assay. It is designed to make measurements of enzyme activity, a form of enzyme reporter, as detected with fluorescence intensity signals by Fluorescence and electrophoretic mobility shift technology.Data from the assay component NVS_ENZ_hCDK2 was analyzed into 1 assay endpoint. This assay endpoint, NVS_ENZ_hCDK2, was analyzed in the positive analysis fitting direction relative to DMSO as the negative control and baseline of activity. Using a type of enzyme reporter, loss-of-signal activity can be used to understand changes in the enzymatic activity as they relate to the gene CDK2. Furthermore, this assay endpoint can be referred to as a primary readout, because this assay has produced multiple assay endpoints where this one serves a enzymatic activity function. To generalize the intended target to other relatable targets, this assay endpoint is annotated to the kinase intended target family, where the subfamily is serine/threonine kinase. […]
# [7] = molecular target: human Elastase, ELANE (gene 1991) (UniProt P08246); assay: NVS_ENZ_hElastase: NovaScreen (NVS) Enzymatic Assay for human Elastase (AID 2283153)
# How it was run: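 Concentration-response to 50 uM max, run singly for chemicals passing a threshold (e.g., 30% inhibition) in a duplicate 25 uM single-point screen. Neutrophil-derived human elastase, absorbance read-out of enzyme activity at 1.5 h; DMSO baseline.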
# [8] = molecular target: human Dual Specificity Protein Phosphatase 3 (DUSP3), DUSP3 (gene 1845) (UniProt P51452); assay: NVS_ENZ_hDUSP3: NovaScreen (NVS) Enzymatic Assay for human Dual Specificity Protein Phosphatase 3 (DUSP3) (AID 2283152);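 also: phosphatase activity of recombinant human DUSP3 on a fluorogenic substrate without cells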
# How it was run: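 Cell-free fluorescence-intensity enzyme activity assay with recombinant protein and substrate; loss of signal fitted relative to DMSO baseline. Primary screen in duplicate at 25 uM, actives then run in concentration series; measured 0 h after dosing.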
# [9] = molecular target: human Caspase 8 (CASP8), CASP8 (gene 841) (UniProt Q14790); assay: NVS_ENZ_hCASP8: NovaScreen (NVS) Enzymatic Assay for human Caspase 8 (CASP8) (AID 2283146)
# How it was run: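 The primary screen tested compounds in duplicate at a single 25 uM concentration, with actives followed up in concentration series. Activity of recombinant (E. coli) protease was measured by fluorescence 1 h post-dose, as signal loss against DMSO.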
# human Colony Stimulating Factor 1 Receptor (CSF1R), CSF1R (gene 1436), sequence (P07333 whole entry, looked up): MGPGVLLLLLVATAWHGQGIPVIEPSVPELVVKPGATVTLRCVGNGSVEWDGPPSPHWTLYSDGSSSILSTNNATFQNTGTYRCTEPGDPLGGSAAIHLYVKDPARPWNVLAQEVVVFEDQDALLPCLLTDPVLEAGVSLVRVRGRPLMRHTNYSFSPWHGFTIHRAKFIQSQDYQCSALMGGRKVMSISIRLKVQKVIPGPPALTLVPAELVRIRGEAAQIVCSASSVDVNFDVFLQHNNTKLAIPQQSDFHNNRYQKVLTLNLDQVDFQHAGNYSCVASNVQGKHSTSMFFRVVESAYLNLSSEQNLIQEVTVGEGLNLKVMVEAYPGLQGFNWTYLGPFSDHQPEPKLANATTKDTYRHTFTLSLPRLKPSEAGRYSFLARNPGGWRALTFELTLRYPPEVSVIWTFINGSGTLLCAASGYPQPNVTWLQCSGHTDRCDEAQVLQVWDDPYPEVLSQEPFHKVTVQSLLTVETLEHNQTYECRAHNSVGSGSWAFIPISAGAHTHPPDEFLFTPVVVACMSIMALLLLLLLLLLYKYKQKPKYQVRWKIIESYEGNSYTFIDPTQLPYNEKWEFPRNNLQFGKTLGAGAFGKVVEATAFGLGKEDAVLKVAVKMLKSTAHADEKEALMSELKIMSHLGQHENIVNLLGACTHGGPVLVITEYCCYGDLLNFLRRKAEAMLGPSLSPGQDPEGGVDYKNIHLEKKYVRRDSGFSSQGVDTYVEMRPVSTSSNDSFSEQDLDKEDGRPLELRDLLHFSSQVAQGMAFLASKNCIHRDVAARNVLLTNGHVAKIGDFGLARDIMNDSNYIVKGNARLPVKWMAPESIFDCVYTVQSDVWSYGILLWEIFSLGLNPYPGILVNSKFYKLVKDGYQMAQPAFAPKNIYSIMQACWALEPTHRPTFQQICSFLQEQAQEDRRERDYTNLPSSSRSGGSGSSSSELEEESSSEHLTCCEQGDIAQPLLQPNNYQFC
# human Elastase, ELANE (gene 1991), sequence (P08246 whole entry, looked up): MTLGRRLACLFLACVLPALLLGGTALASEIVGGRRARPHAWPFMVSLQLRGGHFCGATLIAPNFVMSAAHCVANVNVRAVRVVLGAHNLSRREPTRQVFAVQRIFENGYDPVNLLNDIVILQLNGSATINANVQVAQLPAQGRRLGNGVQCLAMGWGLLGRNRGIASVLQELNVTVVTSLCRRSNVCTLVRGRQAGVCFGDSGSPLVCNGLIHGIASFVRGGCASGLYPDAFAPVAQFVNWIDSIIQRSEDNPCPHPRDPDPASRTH
# human Caspase 4 (CASP4), CASP4 (gene 837), sequence (P49662 whole entry, looked up): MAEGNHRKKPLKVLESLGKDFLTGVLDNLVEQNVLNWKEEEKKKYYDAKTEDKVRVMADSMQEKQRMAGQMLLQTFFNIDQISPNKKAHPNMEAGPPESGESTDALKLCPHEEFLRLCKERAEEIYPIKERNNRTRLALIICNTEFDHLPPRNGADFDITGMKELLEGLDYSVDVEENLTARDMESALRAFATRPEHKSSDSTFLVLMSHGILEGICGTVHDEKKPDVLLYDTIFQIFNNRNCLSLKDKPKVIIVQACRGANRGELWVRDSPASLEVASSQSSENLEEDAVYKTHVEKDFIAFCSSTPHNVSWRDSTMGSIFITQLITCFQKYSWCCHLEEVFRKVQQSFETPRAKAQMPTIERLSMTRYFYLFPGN
# human Casein Kinase 1-delta (CK1D), CSNK1D (gene 1453), sequence (P48730 whole entry, looked up): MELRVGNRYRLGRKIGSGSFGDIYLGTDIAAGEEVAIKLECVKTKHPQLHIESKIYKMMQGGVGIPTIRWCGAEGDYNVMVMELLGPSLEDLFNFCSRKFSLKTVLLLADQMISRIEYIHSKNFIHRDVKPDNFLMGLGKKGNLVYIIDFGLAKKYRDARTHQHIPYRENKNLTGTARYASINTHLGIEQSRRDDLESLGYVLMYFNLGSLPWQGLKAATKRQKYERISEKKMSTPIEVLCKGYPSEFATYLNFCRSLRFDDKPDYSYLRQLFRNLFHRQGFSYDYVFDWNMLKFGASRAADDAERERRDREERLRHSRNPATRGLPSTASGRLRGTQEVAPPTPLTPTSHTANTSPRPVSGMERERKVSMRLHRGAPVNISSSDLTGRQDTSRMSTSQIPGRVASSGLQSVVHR
# human Esterase Plasma (ES), BCHE (gene 590), sequence (P06276 whole entry, looked up): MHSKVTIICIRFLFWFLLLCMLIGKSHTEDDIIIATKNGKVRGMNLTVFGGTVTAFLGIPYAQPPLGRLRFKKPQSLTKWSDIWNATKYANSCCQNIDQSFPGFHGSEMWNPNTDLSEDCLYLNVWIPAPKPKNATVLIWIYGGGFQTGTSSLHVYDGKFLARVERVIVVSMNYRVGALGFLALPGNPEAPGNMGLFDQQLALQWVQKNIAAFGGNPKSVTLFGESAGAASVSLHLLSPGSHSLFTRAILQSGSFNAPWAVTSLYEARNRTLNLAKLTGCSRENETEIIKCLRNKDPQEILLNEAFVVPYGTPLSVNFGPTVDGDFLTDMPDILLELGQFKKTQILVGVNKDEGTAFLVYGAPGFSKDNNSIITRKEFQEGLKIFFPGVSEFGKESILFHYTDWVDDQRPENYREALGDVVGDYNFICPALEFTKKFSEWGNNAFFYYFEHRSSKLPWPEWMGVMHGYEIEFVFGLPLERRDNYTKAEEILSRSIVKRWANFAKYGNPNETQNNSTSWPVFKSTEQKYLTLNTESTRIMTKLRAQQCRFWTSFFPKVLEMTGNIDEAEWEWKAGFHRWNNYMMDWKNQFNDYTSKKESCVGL
# human Caspase 8 (CASP8), CASP8 (gene 841), sequence (Q14790 whole entry, looked up): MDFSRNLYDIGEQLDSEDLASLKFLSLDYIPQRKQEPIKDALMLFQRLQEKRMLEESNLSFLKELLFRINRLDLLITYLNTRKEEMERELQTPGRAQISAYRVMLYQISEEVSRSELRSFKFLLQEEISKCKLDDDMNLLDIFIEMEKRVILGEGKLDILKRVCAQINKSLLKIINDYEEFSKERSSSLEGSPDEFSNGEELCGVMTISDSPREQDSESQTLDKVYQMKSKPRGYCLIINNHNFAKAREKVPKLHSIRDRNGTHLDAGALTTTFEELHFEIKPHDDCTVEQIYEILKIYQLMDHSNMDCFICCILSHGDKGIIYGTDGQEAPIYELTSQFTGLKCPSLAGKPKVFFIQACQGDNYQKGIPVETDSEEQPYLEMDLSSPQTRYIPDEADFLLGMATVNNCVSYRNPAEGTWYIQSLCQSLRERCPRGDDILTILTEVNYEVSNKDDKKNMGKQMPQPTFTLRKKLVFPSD
# human AKT serine/threonine Kinase 2 (AKT2), AKT2 (gene 208), sequence (P31751 whole entry, looked up): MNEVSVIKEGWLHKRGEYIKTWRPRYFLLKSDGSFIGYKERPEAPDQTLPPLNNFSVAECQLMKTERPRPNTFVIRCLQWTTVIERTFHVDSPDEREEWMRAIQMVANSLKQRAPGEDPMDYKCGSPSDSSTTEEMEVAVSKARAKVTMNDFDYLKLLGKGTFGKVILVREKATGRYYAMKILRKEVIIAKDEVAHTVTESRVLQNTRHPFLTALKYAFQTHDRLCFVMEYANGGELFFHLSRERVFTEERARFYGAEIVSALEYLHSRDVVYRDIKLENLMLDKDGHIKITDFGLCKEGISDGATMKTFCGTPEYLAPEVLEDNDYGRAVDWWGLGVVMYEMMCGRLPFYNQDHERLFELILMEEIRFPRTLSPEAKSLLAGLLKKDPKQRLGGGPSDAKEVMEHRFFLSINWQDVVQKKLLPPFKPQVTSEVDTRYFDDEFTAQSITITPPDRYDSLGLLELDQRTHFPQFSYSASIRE
# human Dual Specificity Protein Phosphatase 3 (DUSP3), DUSP3 (gene 1845), sequence (P51452 whole entry, looked up): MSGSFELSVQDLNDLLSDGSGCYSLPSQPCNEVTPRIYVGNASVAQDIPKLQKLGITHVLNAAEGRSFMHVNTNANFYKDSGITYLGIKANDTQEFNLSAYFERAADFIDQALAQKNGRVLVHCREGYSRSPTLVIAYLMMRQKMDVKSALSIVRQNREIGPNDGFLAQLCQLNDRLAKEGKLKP
# human Beta-secretase (BACE), BACE1 (gene 23621), sequence (P56817 whole entry, looked up): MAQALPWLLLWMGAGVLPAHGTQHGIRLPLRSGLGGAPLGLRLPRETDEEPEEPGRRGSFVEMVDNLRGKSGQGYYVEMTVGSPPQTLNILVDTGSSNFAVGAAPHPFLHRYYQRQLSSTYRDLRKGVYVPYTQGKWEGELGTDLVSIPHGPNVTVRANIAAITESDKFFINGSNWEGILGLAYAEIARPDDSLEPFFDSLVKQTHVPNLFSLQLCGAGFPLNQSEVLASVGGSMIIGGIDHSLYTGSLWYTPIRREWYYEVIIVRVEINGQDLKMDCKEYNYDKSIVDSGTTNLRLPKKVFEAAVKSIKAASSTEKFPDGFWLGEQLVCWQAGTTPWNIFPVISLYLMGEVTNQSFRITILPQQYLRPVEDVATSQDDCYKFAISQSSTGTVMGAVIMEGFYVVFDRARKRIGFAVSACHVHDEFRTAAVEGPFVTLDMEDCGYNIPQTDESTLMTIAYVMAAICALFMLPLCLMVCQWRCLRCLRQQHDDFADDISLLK
compound,measurement,setting,value
CCOC(=O)C(C)(C)Oc1ccc(Cl)cc1,outcome,[1],inactive
same,outcome,[2],inactive
O=C(OCCCCCOC(=O)c1ccccc1)c1ccccc1,outcome,[3],inactive
same,outcome,[4],inactive
same,outcome,[5],inactive
CC1=C(/C=C/C(C)=C/C=C/C(C)=C/CO)C(C)(C)CCC1,outcome,[3],inactive
same,outcome,[6],inactive
same,outcome,CDK2 (gene 1017),inactive
same,outcome,[4],inactive
same,AC50,[7],21.8 µM (active)
Cc1cccc(Nc2cc(Cl)nc(SCC(=O)O)n2)c1C,outcome,[7],inactive
Nc1nc(N)c2nc(CNc3ccc(C(=O)N[C@@H](CCC(=O)O)C(=O)O)cc3)cnc2n1,outcome,[7],inactive
same,outcome,[2],inactive
CC(C)(C)c1cc(O)c(C(C)(C)C)cc1O,outcome,[2],inactive
COc1cc(C=O)ccc1O,outcome,[7],inactive
Cc1ccc(C(C)C)c(O)c1,outcome,[6],inactive
same,outcome,[2],inactive
Oc1ccc2c(c1)OC[C@@H](N1CCC(O)(c3ccc(F)cc3)CC1)[C@H]2O,outcome,[8],inactive
COCCOC[C@H](CC1(C(=O)NC2CCC(C(=O)O)CC2)CCCC1)C(=O)Oc1ccc2c(c1)CCC2 (stereo partly drawn),outcome,[2],inactive
FC(F)(F)C(F)(F)C(F)(F)C(F)(F)C(F)(F)C(F)(F)CCI,outcome,CDK2 (gene 1017),inactive
same,outcome,[9],inactive
same,outcome,[5],inactive
same,outcome,[2],inactive
NC(=O)Cn1c(=O)cc(CCN2CCN(c3nccc4sccc34)CC2)c2ccc(F)cc21,AC50,[2],13 µM (active)
Cc1ccccc1Cl,outcome,[4],inactive
NCCO,outcome,[4],inactive
CN1CCN(Cc2cc(-c3ccc4[nH]c(=O)oc4c3)co2)[C@@H](c2ccc(F)cc2)C1,AC50,[2],9.48 µM (active)
CNC(=O)[C@H]1O[C@@H](n2cnc3c(NCc4cc(Cl)ccc4OCc4cc(C)no4)ncnc32)[C@H](O)[C@@H]1N,outcome,[9],inactive
NCC1(Cc2noc(=O)[nH]2)CCCCC1,outcome,[2],inactive
CC(=O)C(C)=CC1C(C)=CCCC1(C)C (stereo not drawn),outcome,[4],inactive
CCCCCCCCCCCCCCCCCC(=O)O,AC50,[8],19.6 µM (active)
same,AC50,[7],7.85 µM (active)
CC(=O)Oc1ccccc1C(=O)O,outcome,[5],inactive
O=C(O)Cc1ccccc1Nc1c(Cl)cccc1Cl,AC50,[9],12.3 µM (active)
Cc1cc(=O)[nH]c(=S)[nH]1,outcome,[2],inactive
NS(=O)(=O)c1cc2c(cc1Cl)NCNS2(=O)=O,outcome,[5],inactive
Cc1cccc([N+](=O)[O-])c1C,outcome,[6],inactive
same,outcome,[2],inactive
